About 83,000 compounds went through this panel and 20% of them were active in at least one assay; those are over-represented in the sample as a whole.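 Single-dose data. Exposure time 48 hours. Values below 10 considered active.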 Calls of active or inactive are those of the source.
Key:
Test in all cases: NCI-60 one-dose screen, 48 h (100 = growth as untreated, 0 = no growth, -100 = all killed)
Conditions in all cases: 10 µM unless noted
[1] = test system: SR leukemia
[2] = test system: RPMI-8226 leukemia
[3] = test system: OVCAR-8 ovarian
[4] = test system: OVCAR-5 ovarian
[5] = test system: OVCAR-4 ovarian
[6] = test system: SK-OV-3 ovarian
[7] = test system: IGROV1 ovarian
[8] = test system: OVCAR-3 ovarian
[9] = test system: HS 578T breast
[10] = test system: NCI/ADR-RES ovarian

Measured: growth

C=C1C(=O)O[C@H]2[C@H]1CC/C(Cn1cc(-c3cc(C(F)(F)F)cc(C(F)(F)F)c3)nn1)=C\CC[C@@]1(C)O[C@@H]21
active: [1] -48.5% | [2] -31.4% | [3] -85.7% | [4] -69.4% | [5] -95.1% | [6] -89.5% | [7] -78.6% | [8] -92.7% | [9] -30.5% | [10] -35.7%

NC(=O)OCCn1cc(-c2nc(-c3c[nH]c4ncccc34)cs2)c2ccccc21
inactive: [1] 24.2% | [2] 24.9% | [3] 41.6% | [4] 58.2% | [5] 71.7% | [6] 41.6% | [7] 41.3% | [8] 27.9% | [9] 41.4% | [10] 38.1%

COc1ccc(C(O)c2cc3c(N)c(C(=O)Nc4cccc(Cl)c4)sc3nc2C)cc1 (stereo not given)
active: [8] 7.47% | [9] -8.06%
inactive: [1] 13.2% | [2] 15.8% | [3] 13.5% | [4] 28.5% | [5] 50.7% | [6] 19% | [7] 24.5% | [10] 13.2%

Cc1cc(F)ccc1S(=O)(=O)Nc1cc(-c2c(O)ccc3ccccc23)c(O)c2ccccc12
inactive: [1] 18.8% | [2] 11.6% | [3] 37.1% | [4] 56.9% | [6] 52.3% | [7] 27.6% | [8] 17.3% | [9] 42.3% | [10] 31.3%
active: [5] -8.24%

C=C1C(=O)O[C@H]2[C@H]1CC/C(COC(=O)/C=C\C(=O)NCc1ccc(Cn3c(=O)sn(-c4ccccc4)c3=O)cc1)=C\CC[C@@]1(C)O[C@@H]21
inactive: [1] 72.4% | [2] 40.5% | [3] 91.2% | [4] 98.3% | [5] 85% | [6] 108% | [7] 77.4% | [8] 39.5% | [9] 90.3% | [10] 111%

COc1cc(C2C3=C(COC3=O)N(CCO)c3cc4c(cc32)OCCO4)cc(OC)c1OC (stereo not given)
inactive: [2] 21.9% | [4] 41.5% | [5] 24.9% | [10] 48.2%
active: [1] 1.09% | [3] 6.75% | [6] 5.64% | [7] 4.17% | [8] -55.6% | [9] -4.92%

COc1ccc(-c2cc(-c3cc(OC)c(OC)c(OC)c3)c(C#N)c(=O)n2CCCCCC(=O)NO)cc1
inactive: [1] 78.2% | [2] 72.8% | [3] 87% | [4] 108% | [5] 100% | [6] 122% | [7] 101% | [8] 101% | [9] 85.2% | [10] 96.1%

O=C(c1ccc(Cl)cc1Cl)N1c2ccccc2Sc2ccccc21
inactive: [1] 32.2% | [2] 55.3% | [3] 50.7% | [4] 71.4% | [5] 81.9% | [6] 69.1% | [7] 60.9% | [8] 58.9% | [9] 95.9% | [10] 60.9%

O=C1OCC2=C1C(c1cccc(C(F)(F)F)c1)c1cc3c(cc1N2CCO)OCO3 (stereo not given)
active: [8] -5.02%
inactive: [1] 15.7% | [2] 21% | [3] 23.3% | [4] 55% | [5] 58.1% | [6] 27.9% | [7] 37.2% | [9] 31.4% | [10] 25%

COP(=O)(OC)c1nnn(-c2cccc([N+](=O)[O-])c2)c1C
inactive: [1] 104% | [2] 103% | [3] 101% | [4] 104% | [5] 103% | [6] 123% | [7] 110% | [8] 111% | [9] 102% | [10] 103%

O=C(NCc1ccccc1O)c1cccc2ccccc12
inactive: [1] 64.9% | [2] 38.6% | [3] 89.8% | [4] 108% | [5] 72.7% | [6] 89.5% | [7] 62% | [8] 56.4% | [9] 66.5% | [10] 79.2%

O=C(/C=C/C12c3ccccc3C(c3ccccc31)C1C(=O)NC(=O)C12)c1ccc(F)cc1 (stereo not given)
inactive: [4] 28% | [5] 30.3% | [7] 13.2% | [9] 23.7%
active: [1] 0.421% | [2] -24% | [3] -64.2% | [6] -1.75% | [8] -10.1% | [10] 5.4%

COc1cccc(/C=C/C(=O)c2cc3c(N)c(C(=O)Nc4cccc(Cl)c4C)sc3nc2C)c1
active: [1] 7.93% | [2] -32.6% | [3] -33.4% | [4] 7.92% | [7] -18.7% | [8] -60.5% | [9] 4.67% | [10] -3.64%
inactive: [5] 38.1% | [6] 14.7%

Cn1cc(-c2nn3cc(-c4ccccc4)nc3s2)c2ccccc21
inactive: [1] 13.2% | [2] 91.2% | [3] 89.4% | [4] 70.5% | [5] 63.6% | [6] 68.7% | [7] 52.1% | [8] 72.7% | [9] 62.3% | [10] 70.5%

COc1ccc(Nc2ncccc2NC(=O)c2cn(Cc3cccc(Oc4ccccc4)c3)nn2)cc1OC
inactive: [1] 34.9% | [2] 73.2% | [3] 90.8% | [4] 111% | [5] 68.2% | [6] 93.5% | [7] 89.5% | [8] 73.3% | [9] 72.9% | [10] 77%

O=C(c1ccc(F)c(Cl)c1)N1c2ccccc2Sc2ccccc21
inactive: [1] 34% | [2] 52.6% | [3] 89.9% | [4] 87.3% | [5] 80.1% | [6] 89.2% | [7] 71.2% | [8] 63.2% | [9] 79.3% | [10] 39.8%

Clc1nccc2c(-c3csc(-c4c[nH]c5ccccc45)n3)c[nH]c12
inactive: [1] 11.3% | [2] 51.4% | [3] 56.5% | [4] 107% | [5] 68.9% | [6] 58.8% | [7] 68.6% | [8] 68.6% | [9] 45.2% | [10] 53.1%

COc1cc(/C=N/Nc2ccccc2F)cc(OC)c1OC
inactive: [1] 90.9% | [2] 83.8% | [3] 92% | [4] 94.6% | [5] 92.3% | [6] 111% | [7] 86.1% | [8] 108% | [9] 94.9% | [10] 99.6%

CCCNc1nc2ccccc2c2c(=O)c3cccc(Cl)c3sc12
inactive: [1] 82.7% | [2] 103% | [3] 95.4% | [4] 96.5% | [5] 81.9% | [6] 88.4% | [7] 70.1% | [8] 111% | [9] 114% | [10] 101%

COc1cc(/C=C2\C(=O)N(c3c(Cl)cccc3Cl)c3ccccc32)cc(OC)c1OCCCCCCn1c2ccccc2c(=O)c2ccccc21
inactive: [1] 85.7% | [2] 102% | [3] 98.3% | [4] 88.6% | [5] 95.5% | [6] 110% | [7] 75.5% | [8] 104% | [9] 113% | [10] 109%

O=C1NC(=C(Cl)Cl)/C(=N/S(=O)(=O)NCCc2c[nH]c3ccccc23)N1
inactive: [1] 53.3% | [2] 14.8% | [3] 92.9% | [4] 48.3% | [5] 58.6% | [6] 62.2% | [7] 98.7% | [9] 27.3% | [10] 67.9%
active: [8] -25.8%

CN1CCN(CCOc2ccc(-c3cnc4c(-c5ccc(C(F)(F)F)cc5)cnn4c3)cc2)CC1
inactive: [3] 27.2% | [4] 79.7% | [5] 57.2% | [6] 85.6% | [7] 38.8% | [9] 56% | [10] 52.8%
active: [1] -8.03% | [2] 1.38% | [8] -3.51%

CCCCn1sc(=O)n(Cc2ccc(CNC(=O)OCc3ccc4c(Cl)cc(Cl)c(O)c4n3)cc2)c1=O
inactive: [1] 65.6% | [2] 63% | [3] 38% | [4] 98.4% | [5] 65.2% | [6] 88.3% | [7] 57.4% | [8] 66.3% | [9] 82.3%
active: [10] 9.16%

Cn1c(/C=C/[N+](=O)[O-])cc2ccccc21
inactive: [3] 10.8% | [5] 94.2% | [6] 82.4% | [8] 88.3% | [9] 70.2% | [10] 59.5%
active: [1] -7.91% | [2] -17.3% | [4] 7.36% | [7] 0.609%

COc1ccc(C(c2cc(OC)c(OC)c(OC)c2)N2CCCC2)cc1 (stereo not given)
inactive: [1] 23.9% | [2] 97.4% | [3] 95.6% | [4] 92.6% | [5] 101% | [6] 77.5% | [7] 82.9% | [8] 66.6% | [9] 80.4% | [10] 69.4%

CCOC(=O)c1c2c(n3c1NCC3)-c1ccccc1C2=O
inactive: [1] 100% | [2] 105% | [3] 99.4% | [4] 89.4% | [5] 99.7% | [6] 104% | [7] 67.3% | [8] 92.1% | [9] 106% | [10] 102%

O=C(/C=C/c1ccc(Br)cc1)c1ccc(-n2cc(CN3CCN(c4cc5c(cc4F)c(=O)c(C(=O)O)cn5C4CC4)CC3)nn2)cc1
inactive: [1] 16.6% | [2] 34.2% | [3] 79% | [4] 99.5% | [5] 91.4% | [6] 78.4% | [7] 74.2% | [8] 95.9% | [9] 83.6% | [10] 102%
